Reference: PubChem BioAssay (NCI)
About 79,000 compounds went through this panel and 15% of them were active in at least one assay; those are over-represented in the sample as a whole. Cut-off read from the data, not from the text of the source: active = growth inhibition above about 70%; inactive = the rest.

Key:
[1] = NCI Yeast Anticancer Drug Screen. Data for the rad50 strain (AID 155);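 note: 0% = growth of vehicle-only cultures of the same strain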; conditions: S. cerevisiae rad50 strain growth inhibition, active compounds read high; at 50.0 µM unless noted
How it was run: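 Relative growth inhibition (compound vs vehicle) was measured in yeast with a defined repair-gene alteration.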

[2] = NCI Yeast Anticancer Drug Screen. Data for the mec2-1 strain (AID 157); conditions: S. cerevisiae mec2-1 strain, active compounds read high; at 50.0 µM unless noted
How it was run: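 Compounds were applied to mec2-1 yeast cells. Their growth was then compared with that of vehicle-treated cultures to give growth inhibition.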

[3] = NCI Yeast Anticancer Drug Screen. Data for the sgs1 mgt1 strain (AID 161);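 note: 0% = growth of cultures given vehicle only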; conditions: S. cerevisiae sgs1 mgt1 strain, active compounds read high; at 50.0 µM unless noted
How it was run: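 Percent growth inhibition was derived by comparing compound-exposed mutant yeast with vehicle-exposed cultures. The strain carries alterations in DNA damage repair.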

[4] = NCI Yeast Anticancer Drug Screen. Data for the cln2 rad14 strain (AID 165);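 note: 0% = growth equal to vehicle treated cultures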; conditions: S. cerevisiae cln2 rad14 strain, active compounds read high; at 50.0 µM unless noted
How it was run: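 Strain: cln2 rad14 yeast, altered in cell cycle control and DNA damage repair. Read-out: growth inhibition vs vehicle.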

[5] = NCI Yeast Anticancer Drug Screen. Data for the bub3 strain (AID 167); conditions: S. cerevisiae bub3 mutant strain, active compounds read high; at 50.0 µM unless noted
How it was run: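 Screening used yeast with an engineered genetic alteration affecting cell cycle control. Compound-exposed cultures were compared with vehicle cultures, and reduced growth was taken as inhibition.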

[6] = NCI Yeast Anticancer Drug Screen. Data for the mlh1 rad18 strain (AID 175); conditions: S. cerevisiae mlh1 rad18 strain growth inhibition, active compounds read high; at 50.0 µM unless noted
How it was run: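 A repair-deficient yeast strain is exposed to test compound, and growth is scored relative to vehicle-treated controls.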

Measured: growth inhibition

Cc1[nH]c(=O)nc2nc3ccc(Cl)cc3c(N(CCO)CCO)c12
inactive: [1] -24.3% | [2] -20.8% | [3] -12.8% | [4] 19.2% | [5] 19.9% | [6] -8.7%

C/C=C/C=C/C(=O)OCCCC
inactive: [1] 6.95% | [2] -0.65% | [3] -8.55% | [4] 5.65% | [5] 15.1% | [6] -1.75%

CNNC(=O)C(O)C(C)(C)CO (stereo unspecified)
inactive: [1] -4.45% | [2] 8.5% | [3] -4.3% | [4] 20.1% | [5] 6.5% | [6] 9.8%

O=c1c2ccccc2c(=O)n2n1-c1cccc(c1)CSSCc1cccc-2c1
inactive: [1] -16.9% | [2] 2.7% | [3] -10.6% | [4] -3.45% | [5] 0.2% | [6] -12.8%

CCOC(=O)/C(C)=C\C=C(\C)CCC=C(C)C
inactive: [1] -8.8% | [2] -19.1% | [3] -2.45% | [4] -28.3% | [5] -15.2% | [6] 15.4%

CC1(C)C2CCC1(C)C(/C=N/NC(N)=O)C2 (stereo unspecified)
inactive: [1] 5.4% | [2] 17.8% | [3] -5.6% | [4] -46% | [5] 20.4% | [6] 12.8%

CCOC(=O)C12CCCC1(O)N(NC(=O)OC)C(C)=C2C(=O)OC (stereo unspecified)
inactive: [1] -6.6% | [2] -7.65% | [3] 2.05% | [4] -63.4% | [5] -5.6% | [6] -6.5%

COc1c2c(c(OC)c3ccccc13)C(=O)C1=C(CC=CC1)C2=O
inactive: [1] 4% | [2] 18.4% | [3] -8.6% | [4] -10.1% | [5] 14.6% | [6] 40.1%

CC(C)(Oc1ccc(C(=O)c2ccc(Cl)cc2)cc1Cl)C(=O)N1CCN(c2ccccc2)CC1
inactive: [1] 2% | [2] -46.1% | [3] -0.85% | [4] -55% | [5] -9.2% | [6] -5.9%

CC(C)(CO)NCC(C)(C)[N+](=O)[O-]
inactive: [1] 8.5% | [2] 2.25% | [3] 14.6% | [4] -9.2% | [5] 6.95% | [6] 6.7%

CCOC(=O)/C=C1\SC(C)(C)C1NC(=O)OCc1ccccc1 (stereo unspecified)
inactive: [1] -73.2% | [2] -30.5% | [3] -6.15% | [4] -18.1% | [5] -0.2% | [6] -15%

COC1OC(CO)C(O)C(Nc2ccc([N+](=O)[O-])cc2[N+](=O)[O-])C1O (stereo unspecified)
inactive: [1] 7.2% | [2] 1.05% | [3] 19.1% | [4] -53.6% | [5] -10.8% | [6] 1.1%

ONC(CC(O)(NO)NO)c1ccccc1 (stereo unspecified)
inactive: [1] -32.7% | [2] -32% | [3] -20.6% | [4] 12.6% | [5] -28.1% | [6] -25.9%

Cc1nc2c(c(=O)[nH]1)C(c1ccccc1)C(C)(C)O2 (stereo unspecified)
inactive: [1] 3.6% | [2] -23.3% | [3] -3.6% | [4] -4.5% | [5] 6.15% | [6] 6.85%

Nc1ncc2c(n1)-c1ccccc1OC2
inactive: [1] -29.5% | [2] 2.8% | [3] -12.4% | [4] -1.4% | [5] -20.9% | [6] -10.4%

CCN(CC)Cc1cc(O)ccc1NCCCNc1ccnc2cc(Cl)ccc12
inactive: [1] 49.4% | [2] 11.1% | [3] 40.1% | [4] 16.4% | [5] -7.05% | [6] 12.1%

Cc1ccc(C)c(NC(=O)NC(C)(C)C)c1
inactive: [1] -0.2% | [2] -22.4% | [3] -2.7% | [4] -55.1% | [5] -5.65% | [6] -4.5%

COc1ccc(/C=C/c2ccc(OC)cc2)cc1
inactive: [1] 13.3% | [2] -8.1% | [3] 0.6% | [4] -13.4% | [5] 8.7% | [6] 5.8%

O=C(C[n+]1ccccc1CO)c1ccc(-c2ccccc2)cc1
inactive: [1] 26.2% | [2] -6.4% | [3] 17.2% | [4] -4.85% | [5] 6.5% | [6] 5.4%

O=c1oc(=O)c2cc3c(=O)oc(=O)c3cc12
inactive: [1] -21.4% | [2] 11.1% | [3] -6.75% | [4] -28% | [5] 7.1% | [6] -5.6%

CCCCCc1cc[n+](CC(=O)c2ccc(F)cc2)cc1
inactive: [1] -6.55% | [2] 13.6% | [3] 23.1% | [4] -35.6% | [5] 45.6% | [6] 13.5%
